The values below come from PubChem BioAssay (NCATS).

Values without a mark were called inactive. Results filed as inconclusive are left out. Active and inactive are the calls of the source. Unless noted, calls follow the shape of the dose curve; as a rule, active = well fitted curve in the direction sought with a large enough effect; inconclusive = small, poorly fitted or top-dose-only effect, or effect the other way, or another doubt; inactive = no such curve, though single readings can be large or run the other way.

Chain of Tumor susceptibility gene 101 protein (Homo sapiens) (Q99816 whole entry, looked up, the tested form may be a part): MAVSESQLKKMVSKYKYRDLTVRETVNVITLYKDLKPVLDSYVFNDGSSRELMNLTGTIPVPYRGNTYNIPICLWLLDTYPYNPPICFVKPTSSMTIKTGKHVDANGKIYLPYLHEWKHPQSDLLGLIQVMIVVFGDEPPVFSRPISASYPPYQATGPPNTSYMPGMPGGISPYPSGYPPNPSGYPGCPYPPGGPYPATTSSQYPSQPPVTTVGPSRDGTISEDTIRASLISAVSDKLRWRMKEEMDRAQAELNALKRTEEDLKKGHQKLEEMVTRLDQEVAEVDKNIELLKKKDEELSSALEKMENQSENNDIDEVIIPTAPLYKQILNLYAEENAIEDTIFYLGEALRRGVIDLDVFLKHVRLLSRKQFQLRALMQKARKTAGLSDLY

The first test has as its target Tumor susceptibility gene 101 protein (Homo sapiens) (UniProt Q99816). In words: qHTS Validation Assay for Iinhibitors of HIV-1 Budding by Blocking the Interaction of PTAP/TSG101 (AID 485342; calls by dose curve; also: 0% is about no effect). To be noted: TSG101-PTAP binding, fluorescence polarization, 4-point titration; series mostly up to 115 µM; fluorescence change: at the top concentration. The procedure, abridged: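 FP read-out: FITC-PTAP peptide, 50 nM final, binding Tsg101 binding domain, 10 uM final; 20 min r.t.; 10 mM HEPES pH 7.5, 0.15 M NaCl, 0.01% Tween 20, 3 mM EDTA, 0.1 mM TCEP.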
A general note: In qHTS, concentration-response curves come from the screen itself.
For `OCC1O[C@H]([S-])[C@H](O)[C@@H](O)[C@@H]1O.[Au+]` (stereo partly specified), the “fluorescence change” value is 4.67%.
On to `CO/N=C(\C(=O)N[C@@H]1C(=O)N2C(C(=O)O)=C(COC(C)=O)CS[C@H]12)c1csc(N)n1`, for which the “fluorescence change” value is 0.618%.
Take `CCC1C(=O)OCC1Cc1cncn1C` (stereo unspecified): the compound was classed as inactive.
Consider `CCCCC#Cc1nc(NC)c2ncn([C@@H]3O[C@H](CO)[C@@H](O)[C@H]3O)c2n1`, for which the “fluorescence change” value was -1.83%.
On the same count and under the same terms, as for `COc1ccc(NC(=O)/C=C/c2ccc(Cl)cc2)cc1`, the figure is -1.38%.
The same measure, in the same setting: as for `NC(=S)NCCC[C@H](N)C(=O)O`, the figure is -1.5%; as for `Ic1ccc(N2CCN(Cc3c[nH]c4ncccc34)CC2)cc1`, 3.07%; as for `COc1cc(SC)ccc1C(=O)N1CCC(Cc2ccccc2)CC1`, -14.6%.
In the case of `CNC(=O)[C@H]1O[C@@H](n2cnc3c(NCc4cccc(I)c4)ncnc32)[C@H](O)[C@@H]1O`, the “fluorescence change” value is -9.91%.
Same read-out and setting: the figure for `O=C1/C(=C/c2ccsc2)CC/C1=C\c1cccs1` is -2.66%; for `O=C1NC(=O)/C(=C/c2ccc3nccnc3c2)S1` it is -8.26%.
Still for that read-out and setting: as for `Nc1ncnc2c1ncn2[C@@H]1O[C@H](COP(=O)(O)CP(=O)(O)OP(=O)(O)O)[C@@H](O)[C@H]1O`, the figure is -0.448%; as for `CN1CCc2cccc3c2C1Cc1ccc(O)c(O)c1-3` (stereo unspecified), 4.35%; as for `Nc1ncnc2c1ncn2[C@@H]1O[C@H](COP(=O)(O)OP(=O)(O)OP(=O)(O)OP(=O)(O)OC[C@@H]2O[C@H](n3cnc4c(N)ncnc43)[C@@H](O)[C@H]2O)[C@@H](O)[C@H]1O`, 1.75%.
With `O=C(c1cc(O)c(O)c([N+](=O)[O-])c1)c1ccccc1F`, the “fluorescence change” value was -10.2%.
Regarding `c1cnc2c(c1)ccc1cccnc12`, the “fluorescence change” value was 0.844%.
Same read-out and setting: the figure for `O=C1NC(=O)/C(=C/c2ccc(-c3ccc(F)cc3O)o2)S1` is -1.53%; for `Nc1nc(Nc2ccccc2)nc2c1ncn2[C@@H]1O[C@H](CO)[C@@H](O)[C@H]1O` it is 2.83%; for `NCC1OC(O[C@H]2[C@H](O)[C@@H](OC3C(O)C(N)CC(N)C3OC3OC(CO)C(O)C(O)C3N)O[C@@H]2CO)C(N)C(O)C1O` (stereo partly specified) it is -3.15%.
The same measure, in the same setting: the figure for `C#C[C@]1(O)CC[C@H]2[C@@H]3CCC4=Cc5oncc5CC4(C)[C@H]3CCC21C` (stereo partly specified) is -1.58%.
The same measure, in the same setting: as for `Nc1nc(SCc2ccc([N+](=O)[O-])cc2)c2ncn([C@@H]3O[C@H](CO)[C@@H](O)[C@H]3O)c2n1`, the figure is 1.3%; as for `CN1C2CC(OC(=O)[C@H](CO)c3ccccc3)CC1C1OC12` (stereo partly specified), 1.97%; as for `CCCCCCCCCCCCCCCCCC(=O)OC(CC(=O)O)C[N+](C)(C)C` (stereo unspecified), 1.13%.
In the case of `CCCCCCCCCCCCCCCC(=O)NCC(COP(=O)([O-])OCC[N+](C)(C)C)OCC` (stereo unspecified), the “fluorescence change” value was 0.265%.

Test system in a further test: not listed separately
The test can be described thus: qHTS Validation Assay to Find Inhibitors of Chronic Active B-Cell Receptor Signaling (AID 485345; active = well fitted curve in the direction sought with a large enough effect in the main read-out, with a control signal flat, not every such curve was filed as active;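 also: 0% = untreated basal cells and 100% = 10 µM MG-132 proteasome inhibitor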). To be noted: ABC-DLBCL cells, chronic BCR signaling reporter, CBG luciferase; series mostly up to 46.1 µM; activity change: at the top concentration. Put shortly:
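TMD8 ABC-DLBCL cells with dox-inducible green luciferase–IκBα fusion and red native luciferase; compounds 46 uM–3 nM, 4 h at 37C with doxycycline in 0.5% FBS IMDM. Green/red ratio normalized to basal and 10 uM MG-132.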
For the compound `Clc1ccc(N2CCN(Cc3cc4ccccn4n3)CC2)cc1`, the “activity change” value was -9.53%.
Same read-out and setting: as for `Cc1nc2sccn2c(=O)c1CCN1CCC(=C(c2ccccc2)c2ccc(F)cc2)CC1`, the figure is -2.58%.
On the same count and under the same terms, the figure for `CCc1c(C(=O)NCCc2ccc(N3CCCCC3)cc2)[nH]c2ccc(Cl)cc12` is -12.3%; for `CO/S(=N\S(=O)(=O)c1ccc(Cl)cc1)c1ccc([N+](=O)[O-])cc1` (stereo unspecified) it is -10.6%.
Same read-out and setting: as for `CO/N=C(\C(=O)N[C@@H]1C(=O)N2C(C(=O)O)=C(COC(C)=O)CS[C@H]12)c1csc(N)n1`, the figure is -8.68%.
On to `CCC1C(=O)OCC1Cc1cncn1C` (stereo unspecified), for which the compound was classed as inactive.
On to `NC(=S)NCCC[C@H](N)C(=O)O`, for which the “activity change” value is 0.952%.
Regarding `Ic1ccc(N2CCN(Cc3c[nH]c4ncccc34)CC2)cc1`, the “activity change” value was -24%.
Turning to `Nc1ncnc2c1ncn2[C@@H]1O[C@H](COP(=O)(O)CP(=O)(O)OP(=O)(O)O)[C@@H](O)[C@H]1O`, the “activity change” value is -6.21%.
The same measure, in the same setting: as for `O=C(c1cc(O)c(O)c([N+](=O)[O-])c1)c1ccccc1F`, the figure is -1.48%; as for `c1cnc2c(c1)ccc1cccnc12`, -7.43%; as for `NCC1OC(O[C@H]2[C@H](O)[C@@H](OC3C(O)C(N)CC(N)C3OC3OC(CO)C(O)C(O)C3N)O[C@@H]2CO)C(N)C(O)C1O` (stereo partly specified), 1.55%.
The same measure, in the same setting: the figure for `CN1C2CC(OC(=O)[C@H](CO)c3ccccc3)CC1C1OC12` (stereo partly specified) is -8.39%; for `CCCCCCCCCCCCCCCC(=O)NCC(COP(=O)([O-])OCC[N+](C)(C)C)OCC` (stereo unspecified) it is 16.5%.

The target in another test is Beta-2 adrenergic receptor (Homo sapiens) (UniProt P07550). In words: qHTS validation assay of beta-arrestin-biased ligands of beta2-adrenergic receptor (AID 485366). Also: 0% is about no effect. To be noted: cell-based beta-arrestin recruitment to ADRB2, qHTS; series mostly up to 46.1 µM; activation: at the top concentration. The procedure, abridged: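 Agonist activity is measured as luciferase luminescence downstream of beta-arrestin recruitment to recombinant beta2-AR in Tango cells. Exposure lasts 18 hr at 37 degrees C, and curves are categorized by r2, response size and activity.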
Chain of Beta-2 adrenergic receptor (Homo sapiens) (P07550 whole entry, looked up): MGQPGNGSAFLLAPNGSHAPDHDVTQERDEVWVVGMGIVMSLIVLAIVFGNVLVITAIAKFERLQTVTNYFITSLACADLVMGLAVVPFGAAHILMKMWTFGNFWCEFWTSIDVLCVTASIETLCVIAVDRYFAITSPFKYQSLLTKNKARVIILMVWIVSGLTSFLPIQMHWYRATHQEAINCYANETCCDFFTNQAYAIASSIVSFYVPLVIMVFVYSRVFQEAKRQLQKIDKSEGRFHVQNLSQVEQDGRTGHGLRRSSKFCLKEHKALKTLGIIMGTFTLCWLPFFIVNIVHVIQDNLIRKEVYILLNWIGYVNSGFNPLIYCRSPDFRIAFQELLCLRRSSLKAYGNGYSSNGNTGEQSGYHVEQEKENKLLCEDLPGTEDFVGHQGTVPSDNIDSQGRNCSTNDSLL
Turning to `CNc1ncnc2c1ncn2[C@@H]1O[C@H](CO)[C@@H](O)[C@H]1O`, the “activation” value is -0.699%.
Still for that read-out and setting: as for `CCNC(=O)[C@H]1O[C@@H](n2cnc3c(N)nc(NCCc4ccc(CCC(=O)O)cc4)nc32)[C@H](O)[C@@H]1O`, the figure is 6.82%; as for `CSc1nc(N)c2ncn([C@@H]3O[C@H](COP(=O)(O)OP(=O)(O)OP(=O)(O)O)[C@@H](O)[C@H]3O)c2n1`, -0.514%; as for `Clc1ccc(N2CCN(Cc3cc4ccccn4n3)CC2)cc1`, 0.552%.
Still for that read-out and setting: as for `C=CC(=O)c1ccc(CCCCCC)cc1`, the figure is 4.11%.
Still for that read-out and setting: the figure for `OC[C@H]1O[C@@H](n2cnc3c(Nc4ccccc4)ncnc32)[C@H](O)[C@@H]1O` is 1.63%.
Regarding `NC(=S)c1ccc[n+]([C@@H]2O[C@@H](COP(=O)([O-])OP(=O)(O)OC[C@H]3O[C@@H](n4cnc5c(N)ncnc54)[C@H](OP(=O)(O)O)[C@@H]3O)C(O)C2O)c1` (stereo partly specified), the “activation” value is -0.556%.
Still for that read-out and setting: as for `COc1ccc2c(c1)CCC1C2CC[C@@]2(C)C1CC[C@@H]2NCCCCCCN1C(=O)CCC1=O` (stereo partly specified), the figure is 0.236%; as for `Cc1nc2sccn2c(=O)c1CCN1CCC(=C(c2ccccc2)c2ccc(F)cc2)CC1`, 1.03%; as for `CSc1ccccc1N1CCN(CCCCCC(=O)NC2CCCc3ccccc32)CC1` (stereo unspecified), 0.0261%.
On the same count and under the same terms, the figure for `NC[C@H]1O[C@@H](n2cnc3c(N)ncnc32)[C@H](O)[C@@H]1O` is 0.12%; for `CCc1c(C(=O)NCCc2ccc(N3CCCCC3)cc2)[nH]c2ccc(Cl)cc12` it is 0.584%.
Regarding `N#C/C(=C\c1ccc(-c2cc(Cl)ccc2Cl)o1)C(=O)Nc1cccc2ncccc12`, the “activation” value is 0.178%.
The same measure, in the same setting: the figure for `CO/S(=N\S(=O)(=O)c1ccc(Cl)cc1)c1ccc([N+](=O)[O-])cc1` (stereo unspecified) is 1.51%; for `OCC1O[C@H]([S-])[C@H](O)[C@@H](O)[C@@H]1O.[Au+]` (stereo partly specified) it is 0.719%.
For the compound `CO/N=C(\C(=O)N[C@@H]1C(=O)N2C(C(=O)O)=C(COC(C)=O)CS[C@H]12)c1csc(N)n1`, the “activation” value is -0.358%.
On to `CCC1C(=O)OCC1Cc1cncn1C` (stereo unspecified), for which the result was inactive.
For `CCCCC#Cc1nc(NC)c2ncn([C@@H]3O[C@H](CO)[C@@H](O)[C@H]3O)c2n1`, the “activation” value was -0.182%.
For the compound `COc1ccc(NC(=O)/C=C/c2ccc(Cl)cc2)cc1`, the “activation” value was -0.525%.
Still for that read-out and setting: as for `NC(=S)NCCC[C@H](N)C(=O)O`, the figure is -0.0725%; as for `Ic1ccc(N2CCN(Cc3c[nH]c4ncccc34)CC2)cc1`, -1.02%; as for `COc1cc(SC)ccc1C(=O)N1CCC(Cc2ccccc2)CC1`, 0.0118%.
Still for that read-out and setting: the figure for `CNC(=O)[C@H]1O[C@@H](n2cnc3c(NCc4cccc(I)c4)ncnc32)[C@H](O)[C@@H]1O` is -0.312%; for `O=C1/C(=C/c2ccsc2)CC/C1=C\c1cccs1` it is -0.524%.
On the same count and under the same terms, as for `O=C1NC(=O)/C(=C/c2ccc3nccnc3c2)S1`, the figure is -0.14%; as for `Nc1ncnc2c1ncn2[C@@H]1O[C@H](COP(=O)(O)CP(=O)(O)OP(=O)(O)O)[C@@H](O)[C@H]1O`, 0.115%; as for `CN1CCc2cccc3c2C1Cc1ccc(O)c(O)c1-3` (stereo unspecified), 0.0367%.
As for `Nc1ncnc2c1ncn2[C@@H]1O[C@H](COP(=O)(O)OP(=O)(O)OP(=O)(O)OP(=O)(O)OC[C@@H]2O[C@H](n3cnc4c(N)ncnc43)[C@@H](O)[C@H]2O)[C@@H](O)[C@H]1O`, the “activation” value was -0.0883%.
On the same count and under the same terms, the figure for `O=C(c1cc(O)c(O)c([N+](=O)[O-])c1)c1ccccc1F` is -0.316%; for `c1cnc2c(c1)ccc1cccnc12` it is 0.149%; for `O=C1NC(=O)/C(=C/c2ccc(-c3ccc(F)cc3O)o2)S1` it is 5.06%.
The same measure, in the same setting: the figure for `Nc1nc(Nc2ccccc2)nc2c1ncn2[C@@H]1O[C@H](CO)[C@@H](O)[C@H]1O` is 7.67%; for `NCC1OC(O[C@H]2[C@H](O)[C@@H](OC3C(O)C(N)CC(N)C3OC3OC(CO)C(O)C(O)C3N)O[C@@H]2CO)C(N)C(O)C1O` (stereo partly specified) it is -0.108%.
Same read-out and setting: as for `C#C[C@]1(O)CC[C@H]2[C@@H]3CCC4=Cc5oncc5CC4(C)[C@H]3CCC21C` (stereo partly specified), the figure is -0.206%; as for `Nc1nc(SCc2ccc([N+](=O)[O-])cc2)c2ncn([C@@H]3O[C@H](CO)[C@@H](O)[C@H]3O)c2n1`, -0.216%.
In the case of `CN1C2CC(OC(=O)[C@H](CO)c3ccccc3)CC1C1OC12` (stereo partly specified), the “activation” value was -0.183%.
The same measure, in the same setting: the figure for `CCCCCCCCCCCCCCCCCC(=O)OC(CC(=O)O)C[N+](C)(C)C` (stereo unspecified) is -1.55%; for `CCCCCCCCCCCCCCCC(=O)NCC(COP(=O)([O-])OCC[N+](C)(C)C)OCC` (stereo unspecified) it is -0.0145%.
